Assay outcomes from PubChem.
Pf Dd2 inh: inhibitors of Plasmodium falciparum Dd2 growth; P. falciparum Dd2 growth, SYBR Green, 72 h; Potency, µM (titrated, usually from 28.9 µM), usual class: inhibitors; 120,000 tested, 4.3% active; AID 1347417; active means well fitted inhibition curve with a large enough effect; further: nearly all actives have a fitted effect of over 65% in size
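Infected erythrocytes (Dd2, 0.3% parasitemia, 2.5% hematocrit final) are added to compound in RPMI-1640/Albumax II medium, grown 72 h at 37C in low oxygen, then lysed with saponin/Triton-X containing SYBR Green and read by fluorescence.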
Hits are given with their value; n = inactive; [ ] = dose if it differs, or a comment. The full list was thinned out, with hits kept by preference.

SMILES	Pf Dd2 inh
c1cnc2nc(-c3ccsc3)[nH]c2c1	n
Cc1ccc(-c2nc3c(c(SCC(=O)N4CCCCC4)n2)Cc2cc(C)ccc2O3)cc1	n
Cc1nc2n(c1C(=O)Nc1cc(-c3ccc(F)cc3)[nH]n1)CCC(Nc1ccc(F)cc1)C2 (stereo not drawn)	8.9µM
O=Cc1ccc(-c2cncc(C(=O)O)c2)cc1	n
CSc1ccc(CCNc2ncnc3onc(C)c23)cc1	8.91µM
O=C(C[C@@H]1CCNC[C@@H]1Cc1cc(CSc2ccccc2)on1)NC1CCCCC1	n
CCN(C(=O)c1nn(-c2ccc(OC)c(Cl)c2)c(=O)c2c1c1ccccc1n2C)c1cc(OC)ccc1OC	7.94µM
CC1CCC2(CC1)NC(=O)N(CC(=O)Nc1cc(F)cc(F)c1)C2=O (stereo not drawn)	n
CN1[C@@H](CCC(=O)NCc2cccs2)CNC(=O)[C@@H]2[C@H]1CCN2Cc1csnn1	n
CN1CC(=O)N(c2ccccc2F)Cc2c(NCCO)ncnc21	n
Cc1cc(S(=O)(=O)N2CCC(CC(=O)NCc3ccccc3)C2)ccc1F (stereo not drawn)	n
CC(C)CNC(=O)C1Cn2cccc2C(=O)N1Cc1ccccc1 (stereo not drawn)	n
COc1ccc(-c2nc3ccc(Cl)cn3c2Nc2ccc(C)cc2)cc1	n
COC(=O)c1ccccc1NC(=O)Cc1noc2ccc(C)cc12	n
CC(=O)c1ccc(NC(=O)Cn2ccn3nc(-c4ccccc4)c(CO)c3c2=O)cc1	n
O=C(c1ccccc1OCC1CCCN(C2CCSCC2)C1)N1CCCCC1 (stereo not drawn)	n
O=C(c1ccccc1)N1CCC2(CN[S+](=O)([O-])c3cccnc3O2)C1 (stereo not drawn)	n
CCOC(=O)N1CCC(NC(=O)c2cnn(-c3cccc(Cl)c3C)c2C2CCN(C(=O)OC(C)(C)C)CC2)CC1	n
CCCn1cc(S(=O)(=O)c2ccccc2)c(=O)c2cc(F)c(N3CCCCCC3)cc21	11µM
Cc1ccc2c(c1)N(C(=O)N1CCC(C(=O)NCCc3ccc(Cl)cc3)CC1)CC(C)O2 (stereo not drawn)	8.91µM
O=C(NCc1nnc2cc(-c3nc(C4CC4)no3)ccn12)c1ccccc1Cl	n
Cc1cc(C)cc(S(=O)(=O)c2cn(C)c3cc(N4CCCC4)c(F)cc3c2=O)c1	n
O[C@H]1[C@H](NCC2CCCCC2)[C@H]2CO[C@H](O2)[C@@H]1N1CCC(Cc2ccccc2)CC1	1.41µM
CN(C)C[C@@H]1CN(c2ncccn2)C[C@H]1NC(=O)c1ccccc1C(F)(F)F	n
C[C@@H](NC(=O)c1cccs1)c1c(-c2ccc(F)cc2)noc1C(=O)O	n
SMILES	Pf Dd2 inh
Nc1c(C(=O)Nc2ccc(Cl)c(C(F)(F)F)c2)sc2nc3c(cc12)N1CCC3CC1	2.8µM
Cc1oc(-c2cccc(Cl)c2)nc1CSc1nncn2c1cc1occc12	n[5.79 µM]
CCC(=O)N1CCc2cc(Br)cc(S(=O)(=O)CCC(=O)NCCc3ccccc3)c21	n
O=C1CC(c2ccccc2)N(Cc2cn[nH]c2-c2cccs2)CCCCCN1 (stereo not drawn)	n
Fc1ccc(Cc2nc3nccc(-c4ccc5c(c4)OCCCO5)n3n2)cc1	14.1µM
CN(Cc1cnccn1)C(=O)CC(c1ccccc1)c1ccccc1Cl (stereo not drawn)	n
Cc1ccc2onc(CC(=O)Nc3cccc(C(F)(F)F)c3)c2c1	11µM
O=C(c1csc(N2CCN(c3ccccc3)CC2)n1)N1CCCCCC1	n
CCC(=O)N1CCc2cc(Br)cc(S(=O)(=O)N3CCC(C(=O)N(CC)CC)CC3)c21	10µM
Cc1nc(-c2ccc(OC3CCN(C(=O)c4[nH]nc5c4COc4ccccc4-5)C3)cc2)no1 (stereo not drawn)	n[5.79 µM]
COc1cccc(CNC(=O)[C@@H]2C[C@@H](O)CN2C2CCN(C(=O)c3cccnc3C)CC2)c1	n
CCSc1nc(-c2ccccc2F)nc2c1Cc1c(CO)cnc(C)c1O2	n
O=C1c2c(nc(COc3ccccc3)n2Cc2ccccc2)NCCN1CCOc1ccccc1	n
CCOC(=O)N1CCc2c(sc3c2c(=O)n(CCc2ccccc2)c(=O)n3CC(=O)Nc2cccc(C)c2)C1	n
CC(C)c1noc(-c2cn(C3CCN(C(=O)c4cccc5[nH]ccc45)CC3)nn2)n1	n
Cc1c(C(=O)N2CCCC2)oc2c1-c1nn(CC(=O)NCc3cccc(F)c3)cc1CC2	n
CCOC(=O)C1=C(C)N=C2SC=C(CC(=O)NCc3ccco3)N2C1c1cccc(OC)c1OC (stereo not drawn)	n
CCOC(=O)CC(NC(=O)CCc1c(C)nc2c(c(C)nn2-c2ccc(C)c(C)c2)c1C)c1ccc(C)cc1 (stereo not drawn)	4.5µM
COc1ccc(-c2onc(C)c2C(=O)NCCCCc2ccccc2)cc1	n
CC(C)c1ccc(S(=O)(=O)c2nnn3c2nc(N2CCCC2)c2sccc23)cc1	n
Cn1c2c(c3ccccc31)CN(C(=O)Nc1ccccc1F)CC2	11µM
Cc1c(-c2ccc(F)cc2)[nH]c2ccc(CNCc3cnn(C)c3)cc12	n
